From ChEMBL document CHEMBL4513136, “CO-ADD screening of CSIC (Spain) compounds”
Results with a measured potency or affinity are listed apart.

Legend:
Staphylococcus aureus = conditions: Concentration 32 ug.mL-1; ASSAY_TEST Inhibition of Bacterial Growth; detection method Absorption (OD600); MEDIA CAMHB; plate type 384well; NBS; CORNING #3640; time 18 hr
Escherichia coli = conditions: Concentration 32 ug.mL-1; ASSAY_TEST Inhibition of Bacterial Growth; detection method Absorption (OD600); MEDIA CAMHB; plate type 384well; NBS; CORNING #3640; time 18 hr

Question: What does the source list for COc1ccc(OC)c(C(=O)CCc2ccccc2O)c1?
Answer: Inhibition (Staphylococcus aureus): 15.3%; Inhibition (Escherichia coli): -20.89%

Question: How did the Inhibition (Staphylococcus aureus) turn out when O=C(OCc1ccccc1)N1C(=O)C(c2ccccc2NC(=O)C(F)(F)F)=C(O)C1Cc1ccccc1 (stereo unspecified) was run?
Answer: 36.54%

Question: What about the Inhibition (Escherichia coli) of the same compound?
Answer: -6.54%

Question: With COc1ccc(OC)c(CC(=O)Nc2ccc(OC)cc2OC)c1 as the compound, how does the Inhibition (Staphylococcus aureus) read?
Answer: 26.56%

Question: And the Inhibition (Escherichia coli)?
Answer: -12.34%

Question: With O=C(/C=C/c1c[nH]c2ccc(O)cc12)c1cc(O)ccc1O as the compound, how does the Inhibition (Staphylococcus aureus) read?
Answer: 20.75%

Question: What about the Inhibition (Escherichia coli) of the same compound?
Answer: -12.64%

Question: For COc1ccc(OC)c(C(=O)CCc2ccc(O)cc2)c1, which Inhibition (Staphylococcus aureus) is on record?
Answer: 16.63%

Question: What about the Inhibition (Escherichia coli) of the same compound?
Answer: -22.53%

Question: What does the source list for O=C(Nc1ccc(O)cc1O)Nc1cc(O)ccc1O?
Answer: Inhibition (Staphylococcus aureus): 10.74%; Inhibition (Escherichia coli): -13.5%

Question: Which results are given for COc1ccc(OC)c(C(=O)/C=C/c2ccccc2O)c1?
Answer: Inhibition (Staphylococcus aureus): 11.52%; Inhibition (Escherichia coli): -22.92%

Question: For O=C(Cc1cc(O)ccc1O)Nc1ccc(O)cc1O, which Inhibition (Staphylococcus aureus) is on record?
Answer: 17.97%

Question: And the Inhibition (Escherichia coli)?
Answer: -13.2%

Question: Which results are given for O=C(/C=C/c1ccccc1O)c1cc(O)c(O)cc1O?
Answer: Inhibition (Staphylococcus aureus): 26.82%; Inhibition (Escherichia coli): -8.37%

Question: With COc1ccc(OC)c(CC(=O)Nc2cc(OC)ccc2OC)c1 as the compound, how does the Inhibition (Staphylococcus aureus) read?
Answer: 27.17%

Question: And the Inhibition (Escherichia coli)?
Answer: -12.93%

Question: For COc1ccc(OC)c(-c2cn(-c3ccc(OC)c(OC)c3)nn2)c1, which Inhibition (Staphylococcus aureus) is on record?
Answer: -11.96%

Question: And the Inhibition (Escherichia coli)?
Answer: -27.73%

Question: With O=C(CCc1ccc(O)cc1O)c1cc(O)ccc1O as the compound, how does the Inhibition (Staphylococcus aureus) read?
Answer: 23.73%

Question: What about the Inhibition (Escherichia coli) of the same compound?
Answer: -20.02%

Question: COc1ccc(OC)c(NC(=O)Nc2ccc(OC)cc2OC)c1 was tested. Which Inhibition (Staphylococcus aureus) did it give?
Answer: 5.98%

Question: What about the Inhibition (Escherichia coli) of the same compound?
Answer: -17.47%
